# Results published in PubChem BioAssay (NCATS).
# Records with an inconclusive call do not appear. A call without a number means that no potency is given here. Active and inactive are the calls of the source. Unless noted, calls follow the shape of the dose curve; as a rule, active = well fitted curve in the direction sought with a large enough effect; inconclusive = small, poorly fitted or top-dose-only effect, or another doubt; inactive = no such curve, though single readings can be large; an effect the other way counts as inactive or inconclusive.
# Assays:
# [1] = target: Mitogen-activated protein kinase 10 (Mus musculus) (UniProt Q61831); assay: JNK3 AlphaScreen Assay (AID 530; active = well fitted curve in either direction with a large enough effect, not every such curve was filed as active;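 also: kinase came from lysate of stimulated human HepG2 cells; signal reports phosphorylation of biotinylated GST-cJun 1-79 at Ser73 with 10 µM ATP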)
# Procedure, shortened: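 qHTS titrations with 15 min compound pre-incubation before adding ATP (10 uM final). Read-out: AlphaScreen of Ser73-phosphorylated biotin-GST-cJun using HepG2 lysate JNK3 activated by IL-1β and TNFα.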
# [2] = Cell Viability - Mesenchymal (AID 546);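 also: cells exposed to compound for 40 hours before reading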
# Procedure, shortened: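 CellTiter-Glo luminescence (intracellular ATP, 20 min room temperature) after 40 hr compound exposure at 37 °C of 1000 glomerulus-derived human kidney mesenchymal cells/well; AC50 values obtained by fitting qHTS concentration-response data to the Hill equation.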
# [3] = Cellular Toxicity (caspase-3) Jurkat (AID 655); conditions: Jurkat caspase-3 activation, luminescence; caspase-3 activation: at 92.2 µM (top of the series), DMSO = 0%, tamoxifen = 100%;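 also: cells exposed to compound for 16 h at 37 °C before reading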
# Procedure, shortened: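 qHTS in human Jurkat T-cell leukemia line: 16 hr compound treatment at 37 °C, caspase-3/7 activity measured by Caspase-Glo luminescence. AC50 derived from Hill equation.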
# [4] = Cellular Toxicity (caspase-3) BJ (AID 658);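 also: cells exposed to compound for 16 hours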
# Procedure, shortened: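 Caspase-Glo 3/7 luminescence, read 1 hr after reagent at room temperature, in normal BJ fibroblasts exposed 16 hours at 37 °C. AC50 values from Hill-equation concentration-response, scaled between DMSO basal and 10 uM staurosporine as 100%.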
# [5] = Cellular Toxicity (caspase-3) MRC-5 (AID 659)
# Procedure, shortened: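 Luminescent Caspase-Glo 3/7 read-out (1 h, room temperature) after a 16 h, 37 °C compound exposure of MRC-5 lung fibroblasts at 1500 cells/well. Concentration-response AC50 from Hill equation; 0% DMSO, 100% 10 uM staurosporine.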
# [6] = target: Cytochrome P450 3A4 (Homo sapiens) (UniProt P08684); assay: qHTS Assay for Inhibitors and Substrates of Cytochrome P450 3A4 (AID 884); also: nearly all actives have a fitted effect of over 50% in size; also: potency is read from the fitted curve at half-maximal effect
# Procedure, shortened: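 Luminescent readout of luciferin produced by CYP3A4 (20 nM) dealkylation of Luciferin-PPXE, 25 uM (its KM). NADPH-driven reaction ran 60 min at RT after 10 min compound preincubation; data scaled to 57 uM ketoconazole as 100% inhibition.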
# [7] = Cell Viability - LYMP2-001 (AID 921); also: nearly all actives have a fitted effect of over 70% in size
# Procedure, shortened: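 A lymphoblastoid cell line of human origin was treated with library compounds across a concentration series for 24 hours, and viable cell number was estimated from ATP-driven luciferase light output. Hill modeling gave AC50.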
# [8] = MultiTox-Fluor Cytotoxicity Assay - LYMP1-001 - Live Cells (AID 947)
# [9] = MultiTox-Fluor Cytotoxicity Assay - LYMP1-002 - Live Cells (AID 955);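 also: cells exposed to compound for 16 hours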
# Procedure, shortened: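 Cells were seeded at 2500 per well and incubated 5 hr. Compounds were then added for 16 hr at 37 C, followed by MultiTox-Fluor reagent for 60 min at room temperature and fluorescence reading of viable-cell protease signal.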
# [10] = Cell Viability - LYMP2-005 (AID 967)
# Procedure, shortened: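 Luciferase-based ATP quantitation served as the viability measure in human lymphoblastoid LYMP2-005 cells exposed to test compounds for 24 h at 37 C in complete culture medium. Potency (AC50) was obtained by fitting concentration-response curves with the Hill equation.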
# [11] = Cell Viability - LYMP2-015 (AID 971); also: nearly all actives have a fitted effect of over 55% in size
# Procedure, shortened: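 Cells are seeded at 2500 per well and incubated 5 hr at 37 C. Compounds are added across a concentration series for 24 hr at 37 C. CellTiter-Glo is added, and luminescence is read after 30 min at room temperature.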
# [12] = target: Thyroid hormone receptor beta (Homo sapiens) (UniProt P10828); assay: qHTS assay for small molecule agonists of thyroid hormone receptor beta signaling (AID 588545; calls by dose curve)
# Procedure, shortened: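 Compounds were tested as agonists in TR-UAS-bla-GripTite HEK 293 cells. After 18 hrs at 37 C, CCF4 substrate was added and fluorescence read after 2 hrs at room temperature.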
# [13] = qHTS assay for small molecule antagonists of retinoid X receptor alpha signaling (AID 588546; active = well fitted inhibition curve with a large enough effect in the signal ratio, with a control signal flat, not every such curve was filed as active; the % refers to the signal ratio;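 also: cells stimulated with 9-cis-retinoic acid as agonist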); conditions: HEK293T RXRa-UAS-bla, beta-lactamase ratio, antagonist mode; measured here: W530 green channel, cytotoxicity proxy
# Procedure, shortened: (§1)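 Beta-lactamase reporter inhibition, read as CCF4 fluorescence ratio (ex 405, em 460/530 nm) after 2 h at RT. HEK293T UAS-bla cells, 2500/well, were stimulated with 9-cis-RA at 500 or 100 nM final alongside test compound for 18 h at 37 C.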
# [14] = target: Retinoic acid receptor RXR-alpha (Homo sapiens) (UniProt P19793); assay: as above; conditions: HEK293T RXRa-UAS-bla, beta-lactamase ratio, antagonist mode
# Procedure, shortened: as §1
# [15] = target: Voltage-gated inwardly rectifying potassium channel KCNH2 (Homo sapiens) (UniProt Q12809); assay: qHTS Assay for Small Molecule Inhibitors of the Human hERG Channel Activity (AID 588834);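 also: top concentration of the series differs between compounds; lower thallium flux fluorescence means stronger hERG block; nearly all actives have a fitted effect of over 50% in size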
# Procedure, shortened: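 Homogeneous FluxOR thallium flux assay using hERG-expressing U2OS cells (BacMam). Compound treatment about 10 minutes preceded stimulation; reduced fluorescence taken as channel block.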
# [16] = qHTS assay for small molecule disruptors of the mitochondrial membrane potential - 5 hr assay (AID 651755; calls by dose curve; also: nearly all actives have a fitted effect of over 40% in size; also: potency is read from the fitted curve at half-maximal effect)
# Procedure, shortened: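 Membrane-potential dye readout: red aggregate (540 ex/590 em) versus green monomer (490 ex/535 em) fluorescence after 30 min dye loading, following 5 hr compound exposure at 37C of overnight-plated HepG2 cells.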
# [17] = qHTS assay for environmental chemicals that activate the Aryl hydrocarbon Receptor (AhR) signaling pathway (AID 651777); conditions: 1A2-DRE human hepatoma cells, luciferase, 24 h; activation: stronger effect = higher value; also: nearly all actives have a fitted effect of over 15% in size
# Procedure, shortened: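 Human hepatoma 1A2-DRE cells, stably carrying a dioxin response element and CYP1A2 promoter driving luciferase, were exposed to compounds for 24 hr at 37 C and 5% CO2. Luciferase signal was then read after 30 min One-Glo at room temperature.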
# [18] = target: Nuclear receptor ROR-gamma (Homo sapiens) (UniProt P51449); assay: qHTS assay for small molecule antagonists of the retinoid-related orphan receptor gamma (ROR-gamma) signaling pathway (AID 651802);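 also: CHO cells with doxycycline-induced ROR-gamma expression; nearly all actives have a fitted effect of over 60% in size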
# Procedure, shortened: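 Steps: cells dispensed; compound or DMSO transferred by pin tool; doxycycline added to induce the ROR response element-driven luciferase; plates held 16hr at 37C; ONE-Glo added and luminescence measured.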
# [19] = target: Nuclear receptor subfamily 1 group I member 2 (Rattus norvegicus) (UniProt Q9R1A7); assay: qHTS assay for small molecule activators of the rat pregnane X receptor (rPXR) signaling pathway (AID 651751; call rule not given here); conditions: rPXR reporter cells, luciferase (One-Glo), 24 h
# [20] = qHTS assay for small molecule activators of the human pregnane X receptor (PXR) signaling pathway (AID 720659; call rule not given here)
# Chain of Retinoic acid receptor RXR-alpha (Homo sapiens) (P19793 whole entry, looked up): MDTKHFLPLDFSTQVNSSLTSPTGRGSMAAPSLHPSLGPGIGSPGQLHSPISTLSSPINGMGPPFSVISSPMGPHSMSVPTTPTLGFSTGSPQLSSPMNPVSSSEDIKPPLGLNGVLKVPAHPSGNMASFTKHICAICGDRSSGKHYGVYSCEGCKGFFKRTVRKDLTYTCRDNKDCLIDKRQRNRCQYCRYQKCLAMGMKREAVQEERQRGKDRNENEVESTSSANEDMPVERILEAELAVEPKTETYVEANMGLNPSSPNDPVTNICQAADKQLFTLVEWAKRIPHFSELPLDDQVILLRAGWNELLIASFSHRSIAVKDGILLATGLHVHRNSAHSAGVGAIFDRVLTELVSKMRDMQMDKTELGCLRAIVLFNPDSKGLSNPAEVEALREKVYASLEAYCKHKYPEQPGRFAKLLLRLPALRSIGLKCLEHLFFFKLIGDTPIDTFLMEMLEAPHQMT
# Chain of Thyroid hormone receptor beta (Homo sapiens) (P10828 whole entry, looked up): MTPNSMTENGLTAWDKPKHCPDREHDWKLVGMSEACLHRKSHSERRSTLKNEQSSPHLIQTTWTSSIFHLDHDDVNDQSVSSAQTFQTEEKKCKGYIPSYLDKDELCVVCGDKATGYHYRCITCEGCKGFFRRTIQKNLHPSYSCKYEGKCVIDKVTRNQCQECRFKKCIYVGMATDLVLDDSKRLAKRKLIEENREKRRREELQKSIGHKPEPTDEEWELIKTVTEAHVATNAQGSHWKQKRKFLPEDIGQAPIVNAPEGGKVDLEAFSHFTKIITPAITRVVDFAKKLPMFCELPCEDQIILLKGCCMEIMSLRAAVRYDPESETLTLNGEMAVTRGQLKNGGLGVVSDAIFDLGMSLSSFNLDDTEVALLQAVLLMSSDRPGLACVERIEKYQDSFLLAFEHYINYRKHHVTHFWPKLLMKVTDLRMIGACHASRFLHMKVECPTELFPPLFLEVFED
# Chain of Nuclear receptor ROR-gamma (Homo sapiens) (P51449 whole entry, looked up): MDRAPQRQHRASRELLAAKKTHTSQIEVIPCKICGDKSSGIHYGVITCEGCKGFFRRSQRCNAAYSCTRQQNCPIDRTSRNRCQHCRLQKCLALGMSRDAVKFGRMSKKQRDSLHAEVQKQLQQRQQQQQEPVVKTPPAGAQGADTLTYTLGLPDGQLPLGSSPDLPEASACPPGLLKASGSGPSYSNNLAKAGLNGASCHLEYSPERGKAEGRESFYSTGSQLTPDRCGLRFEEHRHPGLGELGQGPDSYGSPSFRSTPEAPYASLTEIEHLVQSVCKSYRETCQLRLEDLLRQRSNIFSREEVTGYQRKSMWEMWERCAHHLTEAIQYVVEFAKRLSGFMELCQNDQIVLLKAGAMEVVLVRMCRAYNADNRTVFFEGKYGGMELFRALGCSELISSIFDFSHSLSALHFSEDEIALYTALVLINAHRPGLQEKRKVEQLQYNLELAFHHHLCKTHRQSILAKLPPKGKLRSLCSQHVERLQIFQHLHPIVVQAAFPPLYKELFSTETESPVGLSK
# Chain of Nuclear receptor subfamily 1 group I member 2 (Rattus norvegicus) (Q9R1A7 whole entry, looked up): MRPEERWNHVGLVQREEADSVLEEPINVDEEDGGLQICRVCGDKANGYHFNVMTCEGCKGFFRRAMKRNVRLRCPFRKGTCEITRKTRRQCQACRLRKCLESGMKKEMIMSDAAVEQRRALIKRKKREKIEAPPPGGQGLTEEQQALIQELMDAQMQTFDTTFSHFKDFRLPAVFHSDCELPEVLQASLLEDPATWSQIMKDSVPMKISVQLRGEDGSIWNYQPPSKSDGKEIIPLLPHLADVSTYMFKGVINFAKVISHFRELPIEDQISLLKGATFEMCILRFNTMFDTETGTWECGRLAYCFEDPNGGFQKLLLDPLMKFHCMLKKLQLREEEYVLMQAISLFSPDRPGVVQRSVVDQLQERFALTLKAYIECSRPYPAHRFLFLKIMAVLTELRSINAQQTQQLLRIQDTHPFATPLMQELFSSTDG
# Chain of Voltage-gated inwardly rectifying potassium channel KCNH2 (Homo sapiens) (Q12809 whole entry, looked up): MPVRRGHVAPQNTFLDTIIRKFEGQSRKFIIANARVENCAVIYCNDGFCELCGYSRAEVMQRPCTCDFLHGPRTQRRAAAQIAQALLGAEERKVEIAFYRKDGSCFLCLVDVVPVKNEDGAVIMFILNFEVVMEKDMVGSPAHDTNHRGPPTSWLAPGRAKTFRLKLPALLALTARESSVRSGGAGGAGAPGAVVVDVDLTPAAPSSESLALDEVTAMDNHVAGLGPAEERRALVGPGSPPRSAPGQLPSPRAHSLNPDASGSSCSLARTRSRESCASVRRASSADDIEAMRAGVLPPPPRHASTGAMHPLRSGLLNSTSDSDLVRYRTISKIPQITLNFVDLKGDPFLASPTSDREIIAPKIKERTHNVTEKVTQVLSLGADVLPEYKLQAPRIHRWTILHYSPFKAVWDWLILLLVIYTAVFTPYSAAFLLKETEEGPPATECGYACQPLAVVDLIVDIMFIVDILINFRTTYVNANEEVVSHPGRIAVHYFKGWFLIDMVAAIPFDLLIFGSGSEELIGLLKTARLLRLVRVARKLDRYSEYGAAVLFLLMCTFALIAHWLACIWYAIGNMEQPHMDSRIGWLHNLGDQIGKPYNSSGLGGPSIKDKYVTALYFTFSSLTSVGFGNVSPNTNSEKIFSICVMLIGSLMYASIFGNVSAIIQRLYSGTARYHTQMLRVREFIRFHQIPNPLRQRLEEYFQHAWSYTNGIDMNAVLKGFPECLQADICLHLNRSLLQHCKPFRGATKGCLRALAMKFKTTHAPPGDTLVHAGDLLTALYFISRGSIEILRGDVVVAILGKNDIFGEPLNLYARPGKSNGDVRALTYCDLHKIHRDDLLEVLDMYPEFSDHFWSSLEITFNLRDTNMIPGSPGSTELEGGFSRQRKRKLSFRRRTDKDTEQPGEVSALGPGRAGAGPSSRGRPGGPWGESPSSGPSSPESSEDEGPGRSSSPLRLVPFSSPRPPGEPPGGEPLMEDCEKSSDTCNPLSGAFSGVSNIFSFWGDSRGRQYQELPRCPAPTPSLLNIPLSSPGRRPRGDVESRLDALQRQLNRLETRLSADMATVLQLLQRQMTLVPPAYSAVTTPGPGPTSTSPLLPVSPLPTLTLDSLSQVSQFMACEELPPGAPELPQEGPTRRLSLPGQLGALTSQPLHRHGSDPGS
# Chain of Cytochrome P450 3A4 (Homo sapiens) (P08684 whole entry, looked up): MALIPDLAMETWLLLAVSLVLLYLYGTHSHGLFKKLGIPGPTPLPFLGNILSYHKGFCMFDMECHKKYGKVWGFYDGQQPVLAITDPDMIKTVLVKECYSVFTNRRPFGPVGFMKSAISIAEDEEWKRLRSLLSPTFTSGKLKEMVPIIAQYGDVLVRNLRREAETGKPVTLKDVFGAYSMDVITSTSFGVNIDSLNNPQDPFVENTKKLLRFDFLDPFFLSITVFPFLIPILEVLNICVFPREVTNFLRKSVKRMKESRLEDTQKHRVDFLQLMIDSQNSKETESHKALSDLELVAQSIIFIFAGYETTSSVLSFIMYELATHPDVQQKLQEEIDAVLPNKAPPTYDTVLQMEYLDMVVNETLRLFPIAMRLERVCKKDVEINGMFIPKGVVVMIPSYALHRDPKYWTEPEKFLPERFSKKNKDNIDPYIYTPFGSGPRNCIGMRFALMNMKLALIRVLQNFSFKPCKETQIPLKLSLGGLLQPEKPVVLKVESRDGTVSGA
SMILES,Potency [1],Potency [2],caspase-3 activation [3],outcome [4],outcome [5],Potency [6],Potency [7],outcome [8],outcome [9],Potency [10],Potency [11],Potency [12],max response [13],max response [14],Potency [15],Potency [16],activation [17],Potency [18],max response [19],outcome [20]
CCCBr,inactive,inactive,0.185% (inactive),inactive,inactive,inactive,inactive,inactive,inactive,inactive,inactive,inactive,-1.75%,1.56% (inactive),inactive,inactive,0.665% (inactive),inactive,-1.34% (inactive),inactive
CCCCCc1cc(O)cc(O)c1,inactive,inactive,1.33% (inactive),–,inactive,12.6 µM (active),inactive,inactive,inactive,–,inactive,inactive,-2.02%,-16.8% (inactive),inactive,37.6 µM (active),9.87% (inactive),inactive,-1.86% (inactive),inactive
CCCCCC[N+](=O)[O-],inactive,inactive,0.0633% (inactive),inactive,inactive,inactive,inactive,inactive,inactive,inactive,inactive,inactive,-11.1%,-13.3% (inactive),inactive,inactive,0.0869% (inactive),inactive,1.74% (inactive),inactive
N#CCc1ccccc1,inactive,inactive,-0.89% (inactive),inactive,–,inactive,inactive,inactive,inactive,inactive,inactive,–,-0.865%,20.3% (inactive),inactive,inactive,-0.841% (inactive),inactive,1.21% (inactive),inactive
CCC(Cl)[N+](=O)[O-] (stereo unspecified),inactive,inactive,1.33% (inactive),inactive,inactive,inactive,inactive,–,inactive,inactive,inactive,inactive,-9.88%,-10.3% (inactive),inactive,inactive,-0.0264% (inactive),inactive,-0.428% (inactive),inactive
CN(C)N=O,inactive,inactive,0.809% (inactive),inactive,inactive,inactive,inactive,inactive,–,–,inactive,inactive,1.95%,-0.776% (inactive),inactive,inactive,0.336% (inactive),inactive,2.44% (inactive),inactive
OCCBr,inactive,inactive,–,inactive,–,inactive,inactive,–,inactive,inactive,inactive,inactive,8.33%,2.44% (inactive),inactive,inactive,-0.283% (inactive),inactive,-0.978% (inactive),inactive
ClC(Cl)C(Cl)Cl,inactive,inactive,1.02% (inactive),inactive,inactive,inactive,inactive,inactive,inactive,inactive,inactive,inactive,-2.39%,4.18% (inactive),inactive,inactive,-2.65% (inactive),–,3.27% (inactive),inactive
C=CC(=O)OC,inactive,inactive,0.227% (inactive),inactive,inactive,inactive,inactive,inactive,inactive,inactive,inactive,inactive,-10.6%,-3.6% (inactive),inactive,inactive,1.42% (inactive),inactive,0.297% (inactive),inactive
CC(C)(Cl)[N+](=O)[O-],inactive,inactive,0.332% (inactive),inactive,inactive,inactive,inactive,inactive,inactive,inactive,inactive,inactive,-8.14%,5.8% (inactive),inactive,inactive,-0.364% (inactive),inactive,2.49% (inactive),inactive
Cc1ccc([N+](=O)[O-])cc1,inactive,inactive,-0.655% (inactive),inactive,inactive,inactive,–,inactive,inactive,inactive,inactive,inactive,1.21%,4.07% (inactive),inactive,inactive,-0.408% (inactive),inactive,3.32% (inactive),inactive
Cl/C=C/Cl,inactive,inactive,-1.85% (inactive),inactive,inactive,inactive,inactive,inactive,–,inactive,–,inactive,-8.73%,6.16% (inactive),inactive,–,0.896% (inactive),inactive,-3.34% (inactive),inactive
CN(C)c1ccccc1,inactive,inactive,0.927% (inactive),inactive,inactive,inactive,–,inactive,inactive,inactive,inactive,inactive,5.14%,5.23% (inactive),inactive,inactive,–,–,-6.91% (inactive),inactive
O=[N+]([O-])c1ccccc1-c1ccccc1,inactive,inactive,0.923% (inactive),inactive,inactive,inactive,inactive,inactive,inactive,inactive,inactive,inactive,-2.63%,0.902% (inactive),–,inactive,-0.891% (inactive),inactive,0.722% (inactive),inactive
